Bioassay records (PubChem BioAssay)
Compounds with a hit are over-represented: about 3.6% of the library has one in this group of screens.
Myeloid diff 2: induction of myeloid progenitor differentiation, primary screen, cell-based, flow cytometry, MLPCN library; ER-HoxA9 myeloid progenitors, lysozyme-GFP differentiation; calls only at 10 µM; actives 1% (n = 360,000); AID 624256, 2012;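 active means normalized GFP-positive differentiation at or above the plate's own cutoff, the solvent-only control mean plus 3 SD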;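 further: cells exposed to compound for four days before flow analysis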
CendR NRP1 mod: modulators of CendR peptide binding to NRP-1, primary screen, biochemical, fluorescence polarization, uHTS | Neuropilin-1 (Homo sapiens), O14786 | FAM-RPARPAR peptide binding to NRP-1 | inhibition, % at 25 µM | actives 0.85% (n = 360,000);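 active means inhibition or corrected inhibition above about 18%, plus a signal ratio from 0.5 to 1.5, limit read from the data, passing the limit was not always enough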
Target sequence (O14786 whole entry, looked up): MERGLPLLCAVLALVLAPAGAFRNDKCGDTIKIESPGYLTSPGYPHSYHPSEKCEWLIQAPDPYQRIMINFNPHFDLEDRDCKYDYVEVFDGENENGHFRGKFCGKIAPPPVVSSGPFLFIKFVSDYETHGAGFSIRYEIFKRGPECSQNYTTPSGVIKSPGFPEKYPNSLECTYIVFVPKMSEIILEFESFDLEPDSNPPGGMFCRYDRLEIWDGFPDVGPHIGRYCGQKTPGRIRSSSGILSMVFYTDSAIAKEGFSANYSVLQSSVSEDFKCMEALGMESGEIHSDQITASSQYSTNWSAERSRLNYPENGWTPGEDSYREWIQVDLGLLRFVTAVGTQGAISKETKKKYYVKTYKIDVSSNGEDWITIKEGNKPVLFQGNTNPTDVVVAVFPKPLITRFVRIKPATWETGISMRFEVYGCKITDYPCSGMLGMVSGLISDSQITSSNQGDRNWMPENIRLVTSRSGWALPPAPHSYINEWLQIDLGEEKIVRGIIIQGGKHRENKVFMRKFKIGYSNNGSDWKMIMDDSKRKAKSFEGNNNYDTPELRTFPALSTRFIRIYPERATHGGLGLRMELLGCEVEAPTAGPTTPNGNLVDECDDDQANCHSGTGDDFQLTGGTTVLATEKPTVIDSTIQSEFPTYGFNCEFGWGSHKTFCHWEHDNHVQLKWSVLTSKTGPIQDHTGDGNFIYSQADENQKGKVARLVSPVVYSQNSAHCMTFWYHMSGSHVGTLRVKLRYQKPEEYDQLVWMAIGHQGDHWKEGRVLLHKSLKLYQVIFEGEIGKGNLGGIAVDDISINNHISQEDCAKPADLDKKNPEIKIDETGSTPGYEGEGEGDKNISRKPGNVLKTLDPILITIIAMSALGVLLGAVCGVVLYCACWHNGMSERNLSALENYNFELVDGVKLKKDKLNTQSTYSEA
NadD inh: inhibitors of S. aureus NadD, primary screen, biochemical, colorimetric, uHTS; inhibition, % at 20 µM; actives 0.78% (n = 360,000); Nicotinate-nucleotide adenylyltransferase NadD (Staphylococcus aureus N315); purified NadD enzyme, colorimetric absorbance read-out; AID 602399, 2012; in the data active means inhibition above about 26%
FAS-TE inh: FAS thioesterase domain inhibitors, primary screen, biochemical, fluorescence intensity, uHTS; Fatty acid synthase (Homo sapiens), P49327; recombinant FAS-TE, OMFH fluorogenic substrate, fluorescence endpoint; inhibition, % at 15 µM; actives 0.67% (n = 360,000);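 active means compounds whose normalised, plate-corrected inhibition of enzyme fluorescence in the single-dose primary screen is 50% or more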
CRFBP-R2 block: antagonists of CRF-BP/CRF-R2 complex, primary screen, cell-based, HEK293, calcium dye fluorescence, uHTS; CRF-induced calcium fluorescence; AID 588475, 2011; inhibition, % at 11.8 µM; actives 0.59% (n = 350,000);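 active means inhibition of the ligand-induced calcium signal above about 50% at the single tested concentration, limit read from the data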
NadD inh conf: inhibitors of S. aureus NadD, confirmation, biochemical, colorimetric, single concentration | shares compounds with NadD inh | purified S. aureus NadD, colorimetric enzyme assay | inhibition, % at 20 µM | actives 13% (n = 2,000); in the data active means inhibition mostly above about 42%, no sharp cut-off; inactive means mostly below about 42%
Myeloid diff CP1: inducers of myeloid progenitor differentiation, confirmation, cell-based, GFP/Mac1 flow cytometry, cherry pick 01; shares compounds with Myeloid diff 2; ER-HoxA9 myeloid progenitors, GFP/Mac1 double-positive flow; calls only; actives 2% (n = 2,300);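 active means share of green or green-and-red cells above 9 and 9% in run 1 or 4 and 3% in run 2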
GFP autofluor: compound fluorescence in myeloid differentiation counter-screen | shares compounds with Myeloid diff 2 | ER-HoxA9 myeloid progenitors, no estrogen, GFP autofluorescence flow cytometry; vehicle wells 0%, positive control 100% | fluorescence response, % (test concentration not listed) | actives 7.4% (n = 2,300) | AID 651707;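 active means over 5% cells positive for green fluorescent reporter, or over 2% positive for both it and APC stain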
Large screens that a line does not name were inactive (follow-up assays come after a bar, where shown).

COC(=O)CCC(=O)c1ccn(S(=O)(=O)c2ccccc2)c1	none
O=C(Nc1cc(Br)ccc1O)c1cc(-c2ccco2)on1	NadD inh 28.9 | NadD inh conf inactive | Myeloid diff CP1 inactive | GFP autofluor inactive
COc1ccc2cc3[n+](cc2c1O)CCc1cc2c(cc1-3)OCO2	CendR NRP1 mod 30.7, NadD inh 41.4 (no result: CRFBP-R2 block) | NadD inh conf inactive
NC(=O)c1nc2c([nH]c1=O)CCCC2	none
Cc1ccc(Cl)cc1N1CCN(C(=O)C2CCC(=O)N(C3CCCCCC3)C2)CC1 (stereo not given)	Myeloid diff 2 active | Myeloid diff CP1 inactive | GFP autofluor inactive
CCOc1ccc(CCN2C(=O)C(=O)N([C@@H](Cc3ccccc3)CN3CCC[C@H]3CN3C(=O)C(=O)NC[C@@H]3CC(C)C)C[C@@H]2Cc2ccc(O)cc2)cc1	NadD inh 30.4 (no result: CRFBP-R2 block) | NadD inh conf inactive | Myeloid diff CP1 inactive | GFP autofluor inactive
O=C(Nc1ccccc1Cl)O/N=C/c1ccncc1	none (no result: Myeloid diff 2)
CCOc1ccc(S(=O)(=O)Nc2ccccc2C(=O)NCC2CCCO2)cc1 (stereo not given)	none
N#Cc1c(NC(=O)CCn2cnc3ccccc3c2=O)oc(-c2ccccc2)c1-c1ccccc1	none | Myeloid diff CP1 inactive | GFP autofluor inactive
CCOc1ccc(NS(=O)(=O)c2ccc(NC(=S)NC(=O)CC(C)C)cc2)cc1	none | Myeloid diff CP1 inactive | GFP autofluor inactive
O=C(NCc1ccccn1)c1ccc(OC2CCN(Cc3ccc(Cl)s3)CC2)cc1	none
O=C(/C=C/c1ccco1)NC(=S)Nc1nc(-c2ccc3ccccc3c2)cs1	NadD inh 30.3 | NadD inh conf inactive
O=C(Nc1ccc(S(=O)(=O)Nc2nccs2)cc1)c1ccc(N2C(=O)c3ccccc3C2=O)cc1	NadD inh 61.6 | NadD inh conf inactive
Cc1sc2nc(SCc3nc4ccccc4[nH]3)n(Cc3ccco3)c(=O)c2c1C	NadD inh 35 | NadD inh conf inactive
CCOc1ccc(S(=O)(=O)N2CCN(C(=O)C3CSC4(C)CCC(=O)N34)CC2)cc1 (stereo not given)	none
Cc1ccc2nc(/C(C#N)=C\c3ccc([N+](=O)[O-])o3)[nH]c2c1	Myeloid diff 2 inconclusive
Brc1ccc(-c2csc(Nc3nc(-c4ccc(Br)cc4)cs3)n2)cc1	NadD inh 30 | NadD inh conf inactive
Cc1ccc(S(=O)(=O)Nc2ccc(Nc3nccn4c(-c5cccc(OC(F)(F)F)c5)cnc34)cc2)cc1	NadD inh 32.8 (no result: CRFBP-R2 block) | NadD inh conf 52.5
Cc1ccc(NC(=O)CN(C)C(=O)c2cc(-c3ccco3)nc3ccccc23)cc1	NadD inh 34.3 | NadD inh conf inactive | Myeloid diff CP1 inactive | GFP autofluor inactive
O=C(O)c1ccccc1-c1ccc(/C=C2\SC(=O)N(c3ccccc3)C2=O)o1	none
NNC(=O)c1oc2nc(-c3ccccc3)cc(-c3ccccc3)c2c1N	Myeloid diff 2 active, NadD inh 31 | NadD inh conf inactive
O=C(/C=C/c1cccc(F)c1)Nc1cc(S(=O)(=O)N2CCOCC2)ccc1N1CCCC1	none
Cc1sc2ncnc(NCCc3ccc(S(N)(=O)=O)cc3)c2c1C	none | Myeloid diff CP1 inactive | GFP autofluor inactive
COc1cc(NC(=O)Nc2nnc([C@H]3C[C@H](O)[C@@H](CO)O3)s2)cc(OC)c1	none (no result: CRFBP-R2 block)
O=C(Nc1ccc(C(=O)N2CCCC2)cc1)C1CCCCC1	none
O=C(NCCc1c[nH]c2ccccc12)c1ccc([N+](=O)[O-])o1	Myeloid diff 2 active | Myeloid diff CP1 inactive | GFP autofluor inactive
CC1CCCN(S(=O)(=O)c2ccc(NC(=O)[C@@H]3CCCN3C(=O)c3cccs3)cc2)C1 (stereo not given in full)	none
Cc1cc(-c2cc(-c3ccc(Cl)cc3)nc(N)c2C#N)co1	Myeloid diff 2 active, NadD inh 84.2 | NadD inh conf inactive | Myeloid diff CP1 inactive | GFP autofluor inactive
COc1cc(C#Cc2c(-c3cncn3C)n(C)c3ccc(-c4ccc5cc[nH]c5c4)cc23)cc(OC)c1	NadD inh 39.4 | NadD inh conf inactive
O=C(N/C(=C/c1ccc([N+](=O)[O-])cc1)C(=O)N1CCCC1)c1ccccc1	none
OCCNc1ncnc2c1ncn2[C@H]1CN(Cc2ccc(Cl)cc2)C[C@@H](CO)O1	none (no result: CRFBP-R2 block)
O=C(O)COc1ccc(NC(=O)c2ccc3c(c2)C(=O)N(CC2CCCO2)C3=O)cc1 (stereo not given)	none
CCOc1ccc(S(=O)(=O)N2CCN(C(=O)Cc3ccc(S(=O)(=O)N4CCOCC4)s3)CC2)cc1	none
Cc1ccc(CC(=O)N/N=C/c2ccc(OC(=O)c3ccc([N+](=O)[O-])cc3)cc2)cc1	NadD inh 33 | NadD inh conf inactive
COc1ccc(OC)c(-c2cc(C(=O)Nc3sc4c(c3C#N)CCC(C)C4)c3ccccc3n2)c1 (stereo not given)	none
Cc1ccc(CC(=O)NCC(c2ccco2)N(C)C)cc1C (stereo not given)	none
Cc1cnc(-c2nc3ccccc3n2C(C(=O)Nc2c(C)cccc2C)C2CC2)cn1 (stereo not given)	none (no result: NadD inh, FAS-TE inh, CRFBP-R2 block)
COc1ccc(/C=C/C(=O)Nc2ccc(C)c(S(=O)(=O)N3CCOCC3)c2)cc1	none | Myeloid diff CP1 inactive | GFP autofluor inactive
COC(=O)CCCCCN1C(=O)NC(c2ccccc2)C(C(=O)OCc2ccccc2)=C1C (stereo not given)	none | Myeloid diff CP1 inactive | GFP autofluor inactive
COc1ccc(Cn2c(C)nc3c(c2=O)c2nc4ccccc4nc2n3Cc2ccco2)cc1	NadD inh 38.0 | NadD inh conf inactive | Myeloid diff CP1 inactive | GFP autofluor inactive
Cc1ccc(S(=O)(=O)NCC(=O)N(CC(=O)NCC2CCCO2)Cc2ccc(Cl)cc2)cc1 (stereo not given)	none
COc1ccc2nc(N3C(=O)/C(=C/c4ccccc4)NC3=S)sc2c1	NadD inh 44.0 | NadD inh conf inactive | Myeloid diff CP1 inactive | GFP autofluor 7.0
COc1ccccc1C(=O)NNC(=S)NC(=O)c1sc2ccccc2c1Cl	NadD inh 64.3 | NadD inh conf inactive
CC(=O)NC(c1cccc(F)c1)c1nc(-c2csc3ccccc23)cs1 (stereo not given)	none (no result: CRFBP-R2 block)
CCc1ccc(NC(=O)/C(C#N)=C/c2cn(CC(=O)O)c3ccccc23)cc1	none
C=CCNc1nc2c(c(=O)n(C)c(=O)n2C)n1Cc1ccc(F)cc1	none | Myeloid diff CP1 inactive | GFP autofluor inactive
O=C(O)CCC1(C(=O)O)OCCc2ccccc21 (stereo not given)	none | Myeloid diff CP1 inactive | GFP autofluor inactive
